Results taken from PubChem BioAssay (NCI).
About 83,000 compounds went through this panel and 20% of them were active in at least one assay; those are over-represented in the sample as a whole.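 Plates (96-well) were seeded with cells, treated with compound at one concentration, and incubated for 48 hours before percent growth was determined.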 Values without a mark were called inactive. Active and inactive are the calls of the source. How the source made its calls: active means growth percent below 10; inactive means the rest.

What follows are compounds tested on UACC-62 melanoma (assay: NCI-60 one-dose screen, 48 h (100 = growth as untreated, 0 = no growth, -100 = all killed)). Conditions: 10 µM.
With `Cc1ccc(/C=C/C(=O)c2ccc(NC(=O)CSc3nnc(-c4c[nH]c5ccccc45)n3-c3ccccc3)cc2)cc1` the growth was 75.8%.
`O=C(Nc1nc2ccc([N+](=O)[O-])cc2s1)Nc1cc(Cl)ccc1I` was tested, and the growth was -54.1% (active).
`Cc1ccc(C(=O)CSc2nnc(-c3c[nH]c4ccccc34)n2-c2ccccc2)cc1` gave a growth of 23.9%.
Compound `COc1ccc2[nH]c(O)c(N=NC(=O)c3cc(-c4ccc(C)cc4)nc4ccccc34)c2c1` has a growth of 96.5%.
For `Cn1cc(/C=N/Nc2cccc(Cl)n2)c2ccccc21`, the growth was 67.7%.
With `N#Cc1ccc(-c2nn(-c3ccc(C(=O)O)cc3)cc2CNc2ccc(Cl)cc2)cc1` the growth was 61.2%.
`O=c1[nH]c2ccccc2cc1CSc1ccc(Nc2nccc(-c3ccc4ccccc4c3)n2)cc1` showed a growth of 95.7%.
`OCCCNc1oc(-c2ccccc2)nc1[P+](c1ccccc1)(c1ccccc1)c1ccccc1` was tested, and the growth was -70.2% (active).
For `COc1ccc(C(=O)/C=C/c2cc(C(F)(F)F)cc(C(F)(F)F)c2)cc1S(N)(=O)=O`, the growth was -73.4% (active).
`CS(=O)(=O)Nc1ccc(-c2ccc3c(c2)ncn3-c2ccc(NC(=O)Nc3ccc(Cl)c(C(F)(F)F)c3)cc2)cc1` was tested, and the growth was -85.8% (active).
`O=c1nc(-c2ccccc2)cc(-c2cc3ccccc3nc2Cl)[nH]1` showed a growth of 35.1%.
Compound `COc1cccc(/C=C2\N=C(C)N(CCc3ccc(S(N)(=O)=O)cc3)C2=O)c1` has a growth of 94%.
`O=S(=O)(Nc1ncccn1)c1ccc(-n2c(-c3ccccc3)nc(-c3ccccc3)c2-c2ccccc2)cc1` showed a growth of 83.7%.
For `Cc1ccc(-c2nc(Nc3ccc(S(N)(=O)=O)cc3)c3ccccc3n2)cc1`, the growth was 78.5%.
With `COc1ccc(C(C)=C(c2ccc(OCCCN(C)C)cc2)c2ccc(OCCCN(C)C)cc2)cc1` the growth was -96.6% (active).
With `COC[C@@H](CC(C)C)N=C1NC(=O)/C(=C/c2ccc3ncsc3c2)N1` the growth was 1.43% (active).
In the case of `Cc1ccc(-c2nc3ccc(C(=O)N=Nc4c(O)[nH]c5ccc(Cl)cc45)cc3[nH]2)cc1`, the growth is reported as 22.6%.
With `COc1cccc(/C=N/NC(=O)c2ccc3nc(-c4ccc(Cl)cc4)[nH]c3c2)c1O` the growth was -92% (active).
Compound `N#Cc1ccc(-c2nn(-c3ccc(C(=O)O)cc3)cc2CNc2ccc(Oc3ccccc3)cc2)cc1` has a growth of 21.9%.
`CC(=O)c1ccc(Nc2nc(SCCC(C)C)nc(-c3ccc(F)cc3)c2C#N)cc1` gave a growth of 89.8%.
`Cc1cc(C)nc(NS(=O)(=O)c2ccc(N/C(N)=N/c3nccc(-c4ccccc4)n3)cc2)n1` gave a growth of 59%.
Work on `COc1cccc(-c2ccnc(/N=C(\N)Nc3ccc(S(=O)(=O)Nc4nc(C)cc(C)n4)cc3)n2)c1` yielded a growth of 102%.
`CC(=O)C1=C(C)NC(SCC(=O)Nc2ccc(S(=O)(=O)Nc3cc(C)on3)cc2)=NC1c1ccccc1` (configuration not stated) showed a growth of 97.1%.
In the case of `COc1cccc2nc(Nc3ccc(F)c(NC(=O)c4ccc(CN5CCN(C)CC5)c(C(F)(F)F)c4)c3)ccc12`, the growth is reported as -82.1% (active).
For `CNCc1cccc2c1OCCCCCC[C@@](C)(O)CC1(CC1)S(=O)(=O)c1ccc(cc1)-c1cnc(N)c(n1)C(=O)N2`, the growth was -90.8% (active).
Compound `CN(C)c1ccc(/C=C/c2nc3ccccc3c(=O)n2CC(=O)Nc2ccccc2)cc1` has a growth of 43.7%.
Compound `O=C1CCC(N2Cc3c(C#CCCCNC(=O)c4ccc(NC(=O)[C@@H]5NC6(CCCCC6)[C@@]6(C(=O)Nc7cc(Cl)ccc76)[C@H]5c5cccc(Cl)c5F)cc4)cccc3C2=O)C(=O)N1` (some centres not stated) has a growth of 17.3%.
With `O=C(N/N=C/c1ccc(-c2cccc([N+](=O)[O-])c2)o1)c1[nH]c2ccc(Br)cc2c1-c1ccccc1` the growth was 33%.
Work on `O=C(c1ccc(Cl)cc1)C1[C@H](c2ccccc2Br)[C@@H](c2ccccc2)NC12C(=O)Nc1ccc(Br)cc12` (some centres not stated) yielded a growth of 19.6%.
With `O=C(c1ccc(Cl)cc1)C1[C@H](c2ccccc2Br)[C@@H](c2ccccc2)NC12C(=O)Nc1ccccc12` (some centres not stated) the growth was 7.38% (active).
`O=C(Nc1cc(Cl)cc(Cl)c1)Nc1cc(Cl)cc(Cl)c1` was tested, and the growth was -66.1% (active).
In the case of `CC(C)C1=C[C@@]23CC[C@@H]4[C@](C)(CCC[C@]4(C)C(=O)NCc4ccccc4)[C@H]2C[C@@H]1[C@H]1C(=O)CCC(=O)[C@H]13`, the growth is reported as 59.6%.
For `COc1ccc(Nc2nc(N)n(Cc3cccc(Br)c3)n2)cc1`, the growth was 2.3% (active).
Work on `O=S(=O)(Nc1ncccn1)c1ccc(-n2c(-c3ccc(Br)cc3)nc(-c3ccccc3)c2-c2ccccc2)cc1` yielded a growth of 34.3%.
With `Clc1cccc(N/N=C/c2c[nH]c3ccccc23)n1` the growth was 55.1%.
In the case of `COc1ccc2c(c1)N=C(C(=O)O)/C2=C/c1sc(Nc2ccc(O)cc2)nc1O`, the growth is reported as 42.9%.
`CCCCCc1ccc(S(=O)(=O)N(C(C)=O)c2cc(-c3csc(N(C)C(C)=O)n3)ccc2N2CCN(C)CC2)cc1` was tested, and the growth was -88.2% (active).
